This assay deals with VDR:RXRa (NR concentration 270 nM, RXRa partner concentration 90 nM). The assay can be described thus: PBM binding z-score (relative to random genomic background probes); higher = stronger binding; sequences stand for … in GC…GCGATTGACAGCGTAGAATGAAGG
The procedure:
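Protein-binding microarray (Agilent 4x180K custom design, double-stranded 60-nt probes: 5' GC cap, 34-nt variable region, 24-nt constant primer region; full probe sequence given). Purified or IVT nuclear receptor:RXRα heterodimers (3:1 NR:RXRα, mostly 270:90 nM) or homodimers were incubated for 1 h in PBS with 2% milk and no ligand, then detected with Alexa488 antibodies. Fluorescence from o1-orientation probes (~5 replicates averaged) was converted to z-scores against 500 random hg19 background probes. Variable regions are seed direct-repeat (DR0–DR5) sites, all their single-nucleotide variants and half-site ablations.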
ATACCAAGGTGATCGTGAGGTCGTTGGTACTAAC had a PBM binding z-score of 3.09.
As for TCTCGGAGGACACGACGGTCAGAGCTTTCCAGAG, the figure is -0.164; as for CCTTACGGGTCACTCCAGGATATAGCATCGGAGT, 2.88.
Next, CTCGAAAGGTCGGTGGAGGTGAGTATACGGATAA: 1.79; CAAACTAGGTCACCGGAAGGTCAAGGTCCGCATG: 5.58.
As for TCGTGTAGGTTAGGGGCATTCAGAATGGCGTCGA, the figure is 0.914.
The sequence TAGCCTAGCTCATGGGCCAGTATACCACGCGAAC displayed a PBM binding z-score of -0.717.
As for ATATGTAGGTTACATCCGGGTCAGTCAGGCTATG, the figure is 2.62; as for TGAATGCGGTTATAAGATCAGGGAACGTTGCAAA, -0.0836; as for TTACCATGGTGAAGGTCGTTGATCCCTCTGTAGA, 0.949.
GCCTACGGGTCAAAGGTTATAGCATGAATAGAAT registered a PBM binding z-score of 5.46.
As for GCAGACAGGTGAAACGCATGTAACTCAGGGTGGC, the figure is -0.601; as for ACCTCTAGGTAAAGATAGTTCAGTGAATGCAAAT, 0.302.
Take CGTCCAAGGACAAAGGTCAGTGAAGAGATGACGG: the PBM binding z-score came to 2.64.
As for TCTGCTAGGTCAGTTGGTCATCTAACGAGCTGCC, the figure is 0.463.
For CAAACTAGGTCACCGGAAGGTCAAAGACCGCATG, the PBM binding z-score was determined as 5.76.
As for AGTCAAAGTTCTGGACGAGGTAACGTAAAGCACG, the figure is -0.216.
Next, ACTAGCAGGCCAAGGGTCACTCAAGATTAGTCCG: 2.61; GCATATAGGTAATACAAGGTGAACGTCCGATTGT: 0.043; TCTTGTAGATCGACAGGAGGTTAAGAAAGATCGA: 0.501.
Next, TGTAGTTGGTCACGGAGGTCACACACGACGGGTA: 5.47.
Take AATACAGGGTCATCGTAGGCCACAGTACGCACAG: the PBM binding z-score was 5.63.
Next, TCATATAGGTAAAGGTGGAAGTCGAACGATATGA: 0.368.
Next, TTATATAGGTAAAGGTGAAAGTCGAACGATATGA: 1.07; CGTCCAAGGTCAGAGAGGTCAGTGGATGCCGAGT: 7.33.
Consider TCATTTAGGTAAAGGTGAAAGTCGAACGATATGA, for which the PBM binding z-score worked out at 1.23.
Next, CCTTACGGGTCGCGAGGTTATAGCACGACGAGCG: 2.88; ATCGAAAGGTCGTGAGGCGAGTATACAGAAAGGC: 3.18.
In turn, CCTTACGGGTCACTCCAGCTTATAGCATCGGAGT showed a PBM binding z-score of 2.73.
As for CCGACTGGGGCAAGGGTACCATAACGCACAGCCA, the figure is -0.346; as for CCTACTGGGCCACGAGAGGTCATTGATTCAGTGA, 4.45; as for CGTCCAAGGTCAAGTTCAGTGAAAGAGACTCGAA, 4.91.
With CCTACTGGGCTAAGGTCATTGATCAGTCAAAGCA, the PBM binding z-score was 3.39.
As for TCTATTAGTTGATTAGGACAACCGAAACAGCGGA, the figure is 1.12; as for TGAATGAGGTTATAAAATCAGGGAACGTTGCAAA, 0.918; as for CTACCAAGGTGAACAAGGTCGTTGAATACTATTC, 5.99.
TAGCCTATGTCATGGGCCAGTATACCACGCGAAC yielded a PBM binding z-score of -0.365.
As for CCTCACGGGTCACGAGGTTATAGCACGACGAGCG, the figure is 4.79; as for TCTAGTTAGTCACGGAGGTCACACACGACGGGTA, 4.24.
As for ATATGTAGGTTAAGGGTCAGTCAGGTTGGTTCGC, the figure is 4.37.

The record behind these values is the supplement of paper PMC6555819.
